Source: PubChem BioAssay AID1159580 (chemical genetic matrix, 2015)
Among all 5,500 compounds or so, about 2,000 (36%) were called active. About 18% were inconclusive and are not listed. No stated cut-off is given here; in the data, active means normalized growth mostly below about 0.91 (no sharp cut-off); inconclusive means no clear call, values can overlap the other calls; inactive means mostly above about 0.92. Some of the results follow.

Test: chemical genetic growth profiling, strain panel (AID 1159580);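 further: tested at 20 µM; growth read once vehicle control cultures reached saturation at 30 °C; 1 = growth at the plate median or of vehicle wells; lower values mean less growth of the strain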
Details: S. cerevisiae deletion strains, growth OD

Measured: normalized growth

CC1(C)N([O-])[N+](=O)C1(C)Br (stereo not given)
inactive: locus YAL021C, strain ccr4, active compounds read low 0.967 | locus YAL026C, strain drs2, active compounds read low 0.99 | locus YAL030W, strain snc1, active compounds read low 1 | locus YBL061C, strain skt5, active compounds read low 0.981 | locus YBR009C, strain hhf1, active compounds read low 0.995 | locus YBR023C, strain chs3, active compounds read low 0.983 | locus YBR171W, strain sec66, active compounds read low 0.968 | locus YBR231C, strain swc5, active compounds read low 0.988 | locus YBR279W, strain paf1, active compounds read low 0.995 | locus YCL011C, strain gbp2, active compounds read low 0.965 | locus YCL016C, strain dcc1, active compounds read low 0.99 | locus YCL061C, strain MRC1, active compounds read low 1 | locus YCL069W, strain vba3, active compounds read low 0.969 | locus YCR088W, strain abp1, active compounds read low 0.967 | locus YDL005C, strain med2, active compounds read low 0.978 | locus YDL040C, strain nat1, active compounds read low 0.992 | locus YDR001C, strain nth1, active compounds read low 0.987 | locus YDR069C, strain doa4, active compounds read low 0.992 | locus YDR137W, strain rgp1, active compounds read low 1.07 | locus YDR159W, strain sac3, active compounds read low 0.98 | locus YDR195W, strain ref2 0.972 | locus YDR297W, strain sur2, active compounds read low 0.987 | locus YDR334W, strain swr1, active compounds read low 0.969 | locus YDR335W, strain msn5, active compounds read low 0.968 | locus YDR392W, strain spt3, active compounds read low 0.906 | locus YEL003W, strain gim4, active compounds read low 0.984 | locus YEL037C, strain rad23, active compounds read low 0.982 | locus YEL061C, strain CIN8 (second series), active compounds read low 0.973 | locus YER015W, strain faa2, active compounds read low 0.962 | locus YER016W, strain bim1, active compounds read low 0.992 | locus YER111C, strain swi4, active compounds read low 0.996 | locus YER155C, strain BEM2 (second series), active compounds read low 0.974 | locus YFR010W, strain ubp6, active compounds read low 0.979 | locus YGL167C, strain pmr1, active compounds read low 0.987 | locus YGL173C, strain kem1, active compounds read low 0.984 | locus YGL227W, strain vid30, active compounds read low 0.982 | locus YGL240W, strain doc1, active compounds read low 0.994 | locus YGL253W, strain hxk2, active compounds read low 0.982 | locus YHR013C, strain ard1, active compounds read low 0.977 | locus YHR027C, strain rpn1, active compounds read low 0.991 | locus YHR030C, strain SLT2, active compounds read low 0.966 | locus YHR079C, strain IRE1, active compounds read low 0.966 | locus YHR142W, strain chs7, active compounds read low 0.968 | locus YJL092W, strain hpr5, active compounds read low 0.963 | locus YJL095W, strain BCK1 (second series), active compounds read low 0.973 | locus YJL095W, strain BCK1, active compounds read low 0.975 | locus YJL115W, strain asf1, active compounds read low 0.979 | locus YJL129C, strain trk1, active compounds read low 0.976 | locus YJL154C, strain vps35, active compounds read low 0.969 | locus YJL164C, strain tpk1, active compounds read low 0.995 | locus YJL166W, strain qcr8, active compounds read low 0.988 | locus YJL187C, strain SWE1, active compounds read low 1.01 | locus YJR066W, strain TOR1, active compounds read low 0.907 | locus YKL160W, strain elf1, active compounds read low 0.998 | locus YKR026C, strain gcn3, active compounds read low 0.984 | locus YKR091W, strain srl3, active compounds read low 0.995 | locus YLL001W, strain dnm1, active compounds read low 1 | locus YLL026W, active compounds read low 0.986 | locus YLL041C, strain sdh2, active compounds read low 0.99 | locus YLR027C, strain aat2, active compounds read low 1 | locus YLR113W, strain HOG1, active compounds read low 0.993 | locus YLR221C, strain rsa3, active compounds read low 0.985 | locus YLR258W, strain gsy2, active compounds read low 0.985 | locus YLR262C, strain YPT6 (second series), active compounds read low 1.03 | locus YLR320W, strain mms22, active compounds read low 0.985 | locus YLR342W, strain FKS1, active compounds read low 0.978 | locus YLR357W, strain rsc2, active compounds read low 0.999 | locus YLR370C, strain arc18, active compounds read low 0.982 | locus YLR384C, strain iki3, active compounds read low 0.986 | locus YML120C, strain ndi1, active compounds read low 0.984 | locus YMR058W, strain fet3, active compounds read low 0.994 | locus YMR125W, strain sto1, active compounds read low 0.974 | locus YMR129W, active compounds read low 0.992 | locus YMR205C, strain PFK2, active compounds read low 0.998 | locus YMR231W, strain pep5, active compounds read low 0.96 | locus YNL071W, strain lat1, active compounds read low 0.973 | locus YNL183C, strain NPR1, active compounds read low 0.912 | locus YNL209W, strain ssb2, active compounds read low 0.989 | locus YNL248C, strain rpa49, active compounds read low 0.992 | locus YNL322C, strain KRE1 (second series), active compounds read low 0.979 | locus YNR049C, strain mso1, active compounds read low 0.99 | locus YOR001W, strain rrp6, active compounds read low 0.988 | locus YOR070C, strain gyp1, active compounds read low 0.976 | locus YOR080W, strain dia2, active compounds read low 0.985 | locus YOR083W, strain WHI5, active compounds read low 0.994 | locus YOR106W, strain vam3, active compounds read low 0.966 | locus YOR231W, strain MKK1, active compounds read low 0.977 | locus YOR265W, strain rbl2, active compounds read low 0.993 | locus YOR270C, strain vph1, active compounds read low 1.01 | locus YOR290C, strain snf2, active compounds read low 0.987 | locus YPL051W, strain arl3, active compounds read low 0.985 | locus YPL078C, strain atp4, active compounds read low 0.986 | locus YPL106C, strain sse1, active compounds read low 0.977 | locus YPL240C, strain hsp82, active compounds read low 0.97 | locus YPL256C, strain CLN2, active compounds read low 0.956
